Data as given in PubChem BioAssay.
Activity calls are given as the source filed them. The rule behind the calls is not given here.

Test: Brca1-Bard1 BiLC signal decrease – luminescence, single concentration, counter-screen for Mdm2/MdmX interaction inhibitor project, confirmation (AID 504668)
Conditions: Brca1/Bard1 bimolecular luciferase complementation counterscreen, at 8 µM, hits give high values

SMILES	inhibition
O=c1c2ccccc2nc(N/N=C/c2c(O)ccc3ccccc23)n1O	35.9% (active)
Nc1ccc(C(=O)OCc2nc3cc4ccccc4cc3[nH]2)cc1	34.5% (active)
C/C(N=Nc1nc2ccccc2s1)=N\Nc1ccccc1O	26.2% (active)
O=C(Nc1ccc(-c2nc3ccc(NC(=O)c4cccs4)cc3[nH]2)cc1)c1cccs1	33.7% (active)
CCOc1cccc2sc(NC(=O)CCS(=O)(=O)c3ccccc3)nc12	35.4% (active)
O=C(CCl)Nc1cccc(S(=O)(=O)NC2=NCCCCC2)c1	35.8% (active)
N#CC(C#N)=C(Nc1ccc(F)cc1)SCc1cccc(F)c1	23.3% (active)
Cc1ccc(-n2ncc3c(SCc4ccccn4)ncnc32)c(C)c1	27.6% (active)
Cc1cc(Nc2cccc([N+](=O)[O-])c2)n2c(nc3ccccc32)c1C#N	30.7% (active)
O=C(CCc1ccccc1)N/N=C/c1cc(Br)ccc1O	26.9% (active)
O=C(COc1ccc([N+](=O)[O-])cc1)Nc1nc(-c2ccccn2)cs1	35.6% (active)
CCOc1ccc(CN2CCN(CC(O)Cn3c4ccccc4c4ccccc43)CC2)cc1 (centres undefined)	35.8% (active)
O=C(N/N=C/c1ccccc1O)c1cccc(C(F)(F)F)c1	35.8% (active)
CC1=NN(c2ccccc2)C(=O)/C1=C\C=C\c1ccccc1	28.9% (active)
COc1cccc(-c2nnc(NC(=O)c3ccc(S(=O)(=O)N(CC(C)C)CC(C)C)cc3)o2)c1	24.3% (active)
COc1ccc2[nH]c3c(N4CCC(O)(c5cccc(C(F)(F)F)c5)CC4)ncnc3c2c1	32.1% (active)
Cc1cccc(NC(c2ccc(C)s2)c2ccc3ccc(C)nc3c2O)n1 (centres undefined)	23.7% (active)
Cc1cc(C(=O)Nc2ccc(Cl)cc2)c(C)n1-c1ccccc1	30.6% (active)
CN1CCN(Cc2cc(COCc3ccccc3)c3cccnc3c2O)CC1	29.5% (active)
CCCOc1ccc(C(=O)C(CN2CCOCC2)c2ccccc2)cc1 (centres undefined)	25.6% (active)

SMILES	inhibition
Cc1cccc(/C=N/NC(=O)Cc2ccc(Cl)cc2)c1O	29.9% (active)
N#C/C(=N/Nc1ccc(OC(F)(F)F)cc1)C(N)=S	35% (active)
CC(C)c1ccc(/C=C2\SC(=S)N(CCC(=O)N3CCCCC3CCO)C2=O)cc1 (centres undefined)	29.9% (active)
N=c1c2c(-c3ccccc3)c(-c3ccccc3)n(Cc3ccco3)c2ncn1Cc1ccccc1	23% (active)
COc1ccc(Oc2ccc(/C=C/C(=O)c3cccc(OC)c3)cc2[N+](=O)[O-])cc1	26.2% (active)
Cc1ccc(-c2oc3ccccc3c(=O)c2O)cc1	24.8% (active)
CC1=NNC(=O)/C1=C\c1cn(-c2ccccc2)nc1-c1cccs1	25.7% (active)
COc1ccc([C@@H]2[C@@H]3C(=O)N(C(C)(C)C)C(=O)[C@@H]3[C@]3(Cc4ccccc4)C(=O)N(c4ccc(C(F)(F)F)cc4)C(=O)N23)cc1	27.8% (active)
COc1ccc(C(=O)C(CN2CCCC2)c2ccccc2)cc1 (centres undefined)	27.6% (active)
O=C1N(c2ccccc2)C[C@@H]2C[C@@H](c3cc4ccccc4o3)N3CCC[C@@]123	35.1% (active)
Oc1ccc(CNc2ccccc2F)c2cccnc12	30.8% (active)
COc1ccc(-c2csc(NC(=S)NC(=O)c3ccco3)n2)cc1Br	23.1% (active)
COc1cc(OC)c2cc(C(=O)N/N=C/c3cccc(OC)c3O)[nH]c2c1	33.8% (active)
C/C(=N\Nc1nc(-c2ccccn2)nc2ccccc12)c1ccc(F)cc1	34.4% (active)
COc1ccc(C(=O)C/C(=C\C(=O)c2ccc(C)cc2)c2ccccc2)cc1	24.3% (active)
O=C(N/N=C(\Cc1ncc[nH]1)c1ccccc1)c1ccccc1	24.8% (active)
Cc1ccc(CNC(=O)c2ccc3c(=O)c(O)c(-c4ccc(C)cc4)[nH]c3c2)cc1	29% (active)
O=C1c2ccccc2C(=O)c2c(Nc3ccc(CCO)cc3)ccc(O)c21	33.2% (active)
Oc1ccc(COCc2ccccc2)c2cccnc12	28.7% (active)
